Inconclusive results are not listed. Active and inactive are the calls of the source. The call rests on the fitted dose curve; in most records, active means well fitted inhibition curve with a large enough effect; inconclusive means small, poorly fitted or top-dose-only effect; inactive means flat fitted curve, though single readings scatter.
What follows are compounds tested against Voltage-gated inwardly rectifying potassium channel KCNH2 (Homo sapiens) (UniProt Q12809) (assay: qHTS Assay for Small Molecule Inhibitors of the Human hERG Channel Activity (AID 588834;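 further: lower thallium flux fluorescence means stronger hERG block; nearly all actives have a fitted effect of over 50% in size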; on activity change, negative = inhibition: top concentration of the series differs between compounds)). Conditions: U2OS BacMam hERG, FluxOR thallium flux fluorescence; series mostly up to 46.1 µM; activity change, negative = inhibition: at the top concentration.
Excerpt: NIH Chemical Genomics Center [NCGC]
National Institutes of Environmental Health Sciences [NIEHS]
National Toxicology Program [NTP]
We have developed a 1536-well cell-based assay for quantitative high throughput screening (qHTS) to determine in vitro hERG channel blockage as a measure of cardio toxicity with small molecules. This particular assay uses the U2OS cell line which is derived from human osteosarcoma.
NCGC Assay Protocol Summary:
HERG assay (FluxORTM thallium flux assay) was initially developed by Invitrogen/Molecular Probes, and then miniaturized into 1536-well plate in a homogeneous format by NCGC. This assay measures the activity of potassium channel using thallium dye (FluxOR) flux as surrogate measurement for potassium into the cells with a FDSS-7000 kinetic plate reader (Hamamatsu Corp., Hamamatsu City, Japan). The hERG ion channel is transduced into mammalian cells (U2OS) using a baculovirus (Bacmam) construct harboring the hERG K+ ion channel. So far we screened LOPAC1280 library (Sigma), the NTP collection of 1408 compounds, and the NCGC Pharmaceutical Collection (NPC), in which many well defined HERG blockers are present. The rank order potencies of many of these compounds are similar to that of other HERG assays (membrane potential, Rb+ flux, patch clamp, etc). This quick and homogeneous assay is also found to be sensitive, specific, and robust.
Using the FluxORTM thallium flux assay, the activity of potassium channel using thallium dye (FluxOR) flux as surrogate measurement for potassium into the cells was measured in the U2OS cell line transduced with hERG K+ ion channel using a baculovirus (Bacmam) using Opti-MEM medium (Invitrogen) containing 2% fetal calf serum (FCS, HyCone) following loading buffer addition, compound treatment for around 10 minutes and finally adding stimulation buffer. The assay was performed in black clear Kalypsys 1536-well plates. In the screen, Astemizole was used as positive controls. Library compounds were measured for their ability to cause hERG channel blockage in the cell line, as reflected by a decrease in fluorescence intensity, in a concentration-dependent manner. […] AC50 values were determined from concentration-response data modeled with the standard Hill equation.
qHTS protocol for hERG-U2OS cellular assay
[Step] [Parameter] [Value] [Description]
1. Day 1: Replace medium in 70-80% confluent T225 flask with 2.5 mL of hERG-BacMam virus plus 12.5 mL of phosphate buffered saline (PBS) (corresponding roughly to a multiplicity of infection ratio of 100 virus particles/cell)
2. Incubation: 4 hrs @ room Temperature in Dark
3. Reagent; Remove virus; wash once with 25 ml DPBS
4. Reagent; 35 ml culture medium
5. Incubation; 37 °C overnight
6. Day2: Reagent; 3 uL; 2000 U2OS cells/well
7. Time; 4 hr; 37 °C incubation
8. Loading buffer; 1 uL; 0.7X;
9. Incubation: 1hr @ RT in Dark.
12. Time; 10min; 37 °C incubation
13. Read fluorescence Intensity on FDSS for 10 Sec with 1 sec interval
14. Reagent; 1 uL; stimulation buffer
15. Read fluorescence Intensity on FDSS for 2 min with 1 sec interval
16. Detection; Fluorescence Intensity; FDSS
On the % scale 0 is the no-effect control and ±100 the full control effect; potency means the concentration at half of the fitted maximal effect.

Voltage-gated inwardly rectifying potassium channel KCNH2 (Homo sapiens), sequence (Q12809 whole entry, looked up): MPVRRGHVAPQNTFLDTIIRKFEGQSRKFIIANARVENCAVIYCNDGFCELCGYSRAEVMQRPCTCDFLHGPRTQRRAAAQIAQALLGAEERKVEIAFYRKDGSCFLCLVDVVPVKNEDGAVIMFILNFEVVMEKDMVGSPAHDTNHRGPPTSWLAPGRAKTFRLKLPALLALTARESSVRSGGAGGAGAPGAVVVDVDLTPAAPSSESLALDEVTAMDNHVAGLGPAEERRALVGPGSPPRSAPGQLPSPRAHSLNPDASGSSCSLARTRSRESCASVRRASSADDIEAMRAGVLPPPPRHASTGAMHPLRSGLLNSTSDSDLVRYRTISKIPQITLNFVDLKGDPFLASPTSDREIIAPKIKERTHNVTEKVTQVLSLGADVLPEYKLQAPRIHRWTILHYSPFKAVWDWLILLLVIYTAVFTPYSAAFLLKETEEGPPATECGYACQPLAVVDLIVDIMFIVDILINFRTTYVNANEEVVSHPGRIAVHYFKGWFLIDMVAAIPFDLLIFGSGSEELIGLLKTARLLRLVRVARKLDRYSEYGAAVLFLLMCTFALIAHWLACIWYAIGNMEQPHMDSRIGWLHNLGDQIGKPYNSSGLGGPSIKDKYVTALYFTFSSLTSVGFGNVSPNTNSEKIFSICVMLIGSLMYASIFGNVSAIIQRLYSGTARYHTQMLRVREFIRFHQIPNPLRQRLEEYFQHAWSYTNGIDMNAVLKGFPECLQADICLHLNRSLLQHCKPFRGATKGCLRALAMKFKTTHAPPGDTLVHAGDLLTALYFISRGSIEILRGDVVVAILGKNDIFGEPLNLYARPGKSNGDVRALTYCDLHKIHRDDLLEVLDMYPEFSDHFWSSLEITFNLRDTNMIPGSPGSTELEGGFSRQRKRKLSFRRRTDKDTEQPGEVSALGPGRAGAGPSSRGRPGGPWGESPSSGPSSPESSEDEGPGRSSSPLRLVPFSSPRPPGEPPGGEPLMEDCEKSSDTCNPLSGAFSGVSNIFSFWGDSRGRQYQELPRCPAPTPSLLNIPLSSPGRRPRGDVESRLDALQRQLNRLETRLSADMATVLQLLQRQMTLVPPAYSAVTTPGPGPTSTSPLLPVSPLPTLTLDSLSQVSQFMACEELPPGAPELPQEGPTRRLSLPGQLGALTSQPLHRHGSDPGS

Row | SMILES | activity change, negative = inhibition | Potency
1 | COc1ccc2[nH]c3c(c2c1)CCNC3 | -12.9% (inactive) | 
2 | CCCC(=O)OC(C(Cl)(Cl)Cl)P(=O)(OC)OC (stereo not given) | 26.9% (inactive) | 
3 | O=C1CN=C(c2ccccc2)c2cc(Cl)ccc2N1CC1CC1 | -16.9% (inactive) | 
4 | NCC(CP(=O)(O)O)c1ccc(Cl)cc1 (stereo not given) | 18.7% (inactive) | 
5 | CCN(CC)CCO[C@H]1CC[C@@]2(C)C(=CC[C@@H]3[C@@H]2CC[C@]2(C)C(=O)CC[C@@H]32)C1 | -6.96% (inactive) | 
6 | FC(F)OC(F)(F)C(F)Cl (stereo not given) | -9.7% (inactive) | 
7 | CCN(CC)C(=O)N[C@H]1C[C@@H]2c3cccc4[nH]cc(c34)C[C@H]2N(C)C1 | -5.04% (inactive) | 
8 | CCCn1c(C)c(C(=O)c2ccc3ccccc3c2)c2ccccc21 |  | 6.31 µM (active)
9 | CP(=O)(O)C1=CCNCC1 | 37.1% (inactive) | 
10 | CO[C@H]1CC=C2CCN3CCC4=C(CC(=O)OC4)[C@]23C1 | 20.6% (inactive) | 
11 | CCCC(C)(COC(N)=O)COC(=O)NC1CC1 (stereo not given) | 0.412% (inactive) | 
12 | C[N+]1(C)CCC(OC(=O)C(c2ccccc2)c2ccccc2)CC1 | 1.31% (inactive) | 
13 | CCCn1c(=O)c2[nH]c(C3CCCC3)nc2n(CCCOC(=O)c2ccc(S(=O)(=O)F)cc2)c1=O |  | 14.1 µM (active)
14 | CN[C@H]1C[C@@H](N)[C@H](O)[C@@H](O[C@@H]2O[C@H](CO)[C@H](O)[C@@H]3OC4(O[C@H]23)O[C@H](C(N)CO)[C@H](O)[C@H](O)[C@H]4O)[C@@H]1O (stereo not given in full) | 1.51% (inactive) | 
15 | COc1ccc2c3c1O[C@H]1[C@@H](O)C=C[C@H]4[C@@H](C2)NCC[C@@]341 | 0.737% (inactive) | 
16 | ClC=C(Cl)Cl |  | inactive
17 | NC(=O)COc1c(F)cc(SCCNS(=O)(=O)c2ccccc2)cc1F | 1.5% (inactive) | 
18 | CC(=O)Oc1ccc2c3c1O[C@H]1[C@@H](OC(C)=O)C=C[C@H]4[C@@H](C2)N(C)CC[C@@]341 | 16.8% (inactive) | 
19 | CCCN1CCCC2Cc3[nH]ncc3CC21 (stereo not given) |  | inactive
20 | C[N+]1(C)CCOC(O)(c2ccc(-c3ccc(C4(O)C[N+](C)(C)CCO4)cc3)cc2)C1 (stereo not given) | 15.7% (inactive) | 

Row | SMILES | activity change, negative = inhibition | Potency
21 | C#CCN1CC(=O)N(COC(=O)C2C(C=C(C)C)C2(C)C)C1=O (stereo not given) | 5.66% (inactive) | 
22 | C[C@H]1CCC[C@H](O)CCCCCc2cc(O)cc(O)c2C(=O)O1 |  | inactive
23 | CCCCCCC(=O)O[C@H]1CC[C@H]2[C@@H]3CC[C@H]4CC(=O)C=C(C)[C@]4(C)[C@H]3CC[C@]12C |  | 14.1 µM (active)
24 | CN1C2CCC1CC(OC(c1ccccc1)c1ccc(Cl)cc1)C2 (stereo not given) |  | 0.501 µM (active)
25 | CNC(=O)Oc1ccccc1C(=O)Nc1ccccc1 | -5.41% (inactive) | 
26 | c1ccc2sc(SNC3CCCCC3)nc2c1 | 20% (inactive) | 
27 | COc1ccc2c(c1)[C@@]13CCCC[C@H]1[C@@H](C2)NCC3 |  | 11.2 µM (active)
28 | COc1ccc(OC)c(C(O)C(C)N)c1 (stereo not given) | 5.62% (inactive) | 
29 | c1csc(C2(N3CCCCC3)CCCCC2)c1 | -9.59% (inactive) | 
30 | O=[N+]([O-])C(Br)(CO)CO | -4.81% (inactive) | 
31 | CC1(C)S[C@@H]2[C@H](N)C(=O)N2[C@H]1C(=O)O | -2.7% [at 20.6 µM] (inactive) | 
32 | O=C1C=CC(=O)C=C1 | 21.6% (inactive) | 
33 | C[N+]1([O-])[C@@H]2CC[C@H]1CC(OC(=O)C(CO)c1ccccc1)C2 (stereo not given in full) |  | inactive
34 | C[N+]1(C)CCN(c2ccccc2)CC1 | 12.7% (inactive) | 
35 | C#CCN[C@H](C)Cc1ccccc1 | 0.647% (inactive) | 
36 | O=[N+]([O-])c1cc(I)c(O)c(I)c1 | -15.6% (inactive) | 
37 | Nc1ccc(CCN2CCN(c3cccc(C(F)(F)F)c3)CC2)cc1 |  | 2.24 µM (active)
38 | Cc1c2ccncc2c(C)c2c1[nH]c1ccccc12 |  | 20 µM (active)
39 | Oc1ccc2c3c1O[C@H]1[C@@H](O)CC[C@@]4(O)[C@@H](C2)N(CC2CCC2)CC[C@]314 | -1.89% (inactive) | 
40 | CC(=O)O[C@H]1C[C@H](O[C@H]2[C@@H](O)C[C@H](O[C@H]3[C@@H](O)C[C@H](O[C@H]4CC[C@@]5(C)[C@H](CC[C@@H]6[C@@H]5C[C@@H](O)[C@]5(C)[C@@H](C7=CC(=O)OC7)CC[C@]65O)C4)O[C@@H]3C)O[C@@H]2C)O[C@H](C)[C@H]1O[C@@H]1O[C@H](CO)[C@@H](O)[C@H](O)[C@H]1O | -13.7% (inactive) | 

From PubChem BioAssay (NCATS)
